Here are results for 13 compounds from PubChem BioAssay (NCATS).

Inconclusive results are not listed. Active and inactive are the calls of the source. Unless noted, calls come from the whole dose curve; as a rule, active = well fitted curve in the direction sought with a large enough effect; inconclusive = small, poorly fitted or top-dose-only effect, or another doubt; inactive = no such curve, though single readings can be large; an effect the other way counts as inactive or inconclusive.

Test [1] in a line: qHTS drug screen for cell cycle checkpoint inhibitors in PARPi-resistant BRCA-mutant ovarian cancer cell lines. (AID 1963452; calls by dose curve). Particulars: PEO1/OlaR viability, CellTiter-Glo luminescence, 96 h, stronger effect = lower value. Put shortly:
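PEO1, PEO4 and PEO1/OlaR ovarian cancer cells, 600 per well, exposed 96 h at 37C to a dilution series. Viability read by CellTiter-Glo luminescence, normalized to DMSO and empty wells; activity summarized as Z-AUC.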

Test [2] is described as follows: qHTS for identification of novel therapeutic agents for treatment of microphthalmiaassociated transcription factor (MiT) renal cell carcinoma (RCC) (AID 1963991). Particulars: CellTiter-Glo, 48 h, stronger effect = lower value. In short, it runs like this:
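Curves over 11 concentrations were fitted to CellTiter-Glo luminescence, scaled between empty wells (0%) and DMSO (100%) viability. Cells were UOK109, UOK124 and UOK145 TFE3-fusion RCC lines at 500/well, exposed 48 hours at 37 C.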
In general terms: Quantitative high-throughput screening tests each substance at several concentrations.

Test [3] can be described thus: Quantitative High-Throughput drug screen in 47 multiple myeloma cell lines against the NCATS MIPE library collection: KMS11_JCRBsus cell viability assay (AID 1919873). Note: nearly all actives have a fitted effect of over 50% in size. Note: potency is the fitted concentration of half-maximal effect. The following applies: KMS11 myeloma viability, CellTiter-Glo ATP luminescence, 48 h; series mostly up to 45.8 µM. Put shortly:
(§1)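 MIPE 4.0 approved/investigational drugs; 500 cells/well; 48 h 37 °C humidified 5% CO2; CTG luminescence readout; DMSO = 100%, media = 0% viability.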

A short description of test [4]: Quantitative High-Throughput drug screen in 47 multiple myeloma cell lines against the NCATS MIPE library collection: KMS28BM_JCRB cell viability assay (AID 1919874). Note: nearly all actives have a fitted effect of over 35% in size. Note: potency is the fitted concentration of half-maximal effect. The following applies: CellTiter-Glo ATP, 48 h; series mostly up to 45.8 µM. Put shortly:
as §1
In general terms: ATP-based viability assays read luminescence as a measure of living cells.

The nature of test [5]: qHTS profiling for inhibitors of Plasmodium falciparum proliferation (AID 504749).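 For activity, negative = inhibition: 0% = DMSO vehicle and full inhibition = artemisinin control.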 Note: nearly all actives have a fitted effect of over 60% in size. Note: potency is the fitted concentration of half-maximal effect. Particulars: P. falciparum in erythrocytes, SYBR Green DNA, 72 h. Put shortly: (§2)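 Parasite proliferation within erythrocytes, 72 h exposure. Endpoint: SYBR Green I fluorescence after overnight lysis at room temperature. Controls: 0.29 uM artemisinin, DMSO.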
For test [6], the system named is 3D7. The description is as above. The following applies: P. falciparum in erythrocytes, SYBR Green DNA, 72 h; series mostly up to 28.7 µM. Put shortly: as §2
Test [7] concerns 7G8. Described as above. The following applies: P. falciparum in erythrocytes, SYBR Green DNA, 72 h; series mostly up to 28.7 µM. In short, it runs like this:
as §2

The subject of test [8] is AA1029. Described as above. The following applies: P. falciparum in erythrocytes, SYBR Green DNA, 72 h; series mostly up to 28.7 µM. Put shortly: as §2
Where [9] appears, read: measured here: PEO1 parental Z-AUC.
The mark [10] stands for this setting: TFE3-RCC UOK109 viability, measured here: UOK109 Z-AUC.
[11] abbreviates: TFE3-RCC viability, measured here: UOK124 Z-AUC.
The mark [12] stands for this setting: TFE3-RCC viability, measured here: UOK145 Z-AUC.
[13] abbreviates: at 28.7 µM (top of the series), parasite line A.
[14] abbreviates: at 28.7 µM (top of the series), parasite line B.

`O=C(O)CCn1c2c(c3ccccc31)C[C@H](NS(=O)(=O)c1ccc(F)cc1)CC2`: the Z-AUC in test [1] is 0.321 (inactive); in test [1] (setting [9]), 0.0173; in test [1] (measured here: PEO4 Z-AUC), 0.558. Further, the z-score is 0.68 in test [2] (setting [10]), 0.798 in test [2] (setting [11]) and 0.766 in test [2] (setting [12]).
As to `NC(=O)c1cccnc1`, the Potency entry in test [3], in test [4], in test [6], in test [7] and in test [8] was “inactive” in each case. Besides, the Z-AUC is 1.48 (inactive) in test [1], 1.33 in test [1] (setting [9]) and 1.21 in test [1] (measured here: PEO4 Z-AUC). In addition, the z-score is 0.739 in test [2] (setting [10]), 0.417 in test [2] (setting [11]) and -0.282 in test [2] (setting [12]). Besides, the activity, negative = inhibition in test [5] (setting [13]) was 9.61% (inactive); in test [5] (setting [14]), 2.45% (inactive).
Consider `CC[C@H](C)C(=O)O[C@H]1C[C@@H](C)C=C2C=C[C@H](C)[C@H](CC[C@@H]3C[C@@H](O)CC(=O)O3)[C@H]21`, for which the Potency in test [3] is 20.9 µM (active); in test [4], 23.5 µM (active). Further, the Z-AUC in test [1] was 1 (inactive); in test [1] (setting [9]) it was 1.47; in test [1] (measured here: PEO4 Z-AUC) it was 1.3. Moreover, the values for the activity, negative = inhibition in test [5] (setting [13]) and in test [5] (setting [14]) were -2.1% (inactive) and -31.4% (inactive), respectively. The Potency entry in test [6], in test [7] and in test [8] was “inactive” in each case.
In the case of `OC(Cn1cncn1)(Cn1cncn1)c1ccc(F)cc1F`, the Potency entry in test [3], in test [4], in test [6], in test [7] and in test [8] was “inactive” in each case. Further, the Z-AUC was -0.0807 (inactive) in test [1], 0.99 in test [1] (setting [9]) and 1.12 in test [1] (measured here: PEO4 Z-AUC). For the same compound, the results for the z-score in test [2] (setting [10]), in test [2] (setting [11]) and in test [2] (setting [12]) were 0.751, 0.906 and -0.107, respectively. In addition, in test [5] (setting [13]), the activity, negative = inhibition is 5.43% (inactive).
As to `N[C@@H](Cc1ccc(O)c(O)c1)C(=O)O`, the Potency result in test [4] is “inactive”. Besides, the Z-AUC was -0.0147 (inactive) in test [1], 0.128 in test [1] (setting [9]) and 0.735 in test [1] (measured here: PEO4 Z-AUC).
For the compound `NC1(c2ccc(-c3nc4ccn5c(=O)[nH]nc5c4cc3-c3ccccc3)cc2)CCC1`, the Potency in test [3] was 5.26 µM (active); in test [4] it was 9.35 µM (active). Further, the results for the Z-AUC in test [1], in test [1] (setting [9]) and in test [1] (measured here: PEO4 Z-AUC) were 0.493 (inactive), 0.0138 and -0.184, respectively.
For `CCCCOc1ccc(CC(=O)NO)cc1`, the Potency result in test [4] was “inactive”. Further, the Potency is 1.12 µM (active) in test [5] (parasite line A), 562 nM (active) in test [6] and 1.78 µM (active) in test [7].
Consider `Nc1nc(N)c2nc(CNc3ccc(C(=O)NC(CCC(=O)O)C(=O)O)cc3)cnc2n1` (centres undefined), for which the Potency in test [3] is 0.0526 µM (active); in test [4], 0.0296 µM (active). The figures for the Z-AUC in test [1], in test [1] (setting [9]) and in test [1] (measured here: PEO4 Z-AUC) were 0.0258 (inactive), 0.192 and 1.1, respectively. In addition, the figures for the activity, negative = inhibition in test [5] (setting [13]) and in test [5] (setting [14]) were 3.54% (inactive) and -5.01% (inactive), respectively. Further, the Potency result in test [6], in test [7] and in test [8] was “inactive” throughout.
With `CNCC[C@H](Oc1cccc2ccccc12)c1cccs1`, the Potency is 26.4 µM (active) in test [3], 26.4 µM (active) in test [4], 2.24 µM (active) in test [7] and 7.08 µM (active) in test [8].
For the compound `COc1ccc(C(=O)CC(=O)c2ccc(C(C)(C)C)cc2)cc1`, the Potency entry in test [3], in test [6] and in test [8] was “inactive” in each case. In addition, in test [4], the Potency was 7.43 µM (active). The Z-AUC is 1.49 (inactive) in test [1], 0.772 in test [1] (setting [9]) and 1.06 in test [1] (measured here: PEO4 Z-AUC). Moreover, the activity, negative = inhibition in test [5] (setting [13]) was 0.965% (inactive).
For the compound `CCC(=O)O[C@]1(C(=O)SCF)[C@H](C)C[C@H]2[C@@H]3C[C@H](F)C4=CC(=O)C=C[C@]4(C)[C@@]3(F)[C@@H](O)C[C@@]21C`, the Potency result in test [3] and in test [4] was “inactive” each time. The Z-AUC was -1.29 (inactive) in test [1], -0.0288 in test [1] (setting [9]) and -0.807 in test [1] (measured here: PEO4 Z-AUC).
Take `CC(C)(Sc1cc(C(C)(C)C)c(O)c(C(C)(C)C)c1)Sc1cc(C(C)(C)C)c(O)c(C(C)(C)C)c1`: the Potency entry in test [3], in test [4] and in test [8] was “inactive” throughout. The Z-AUC in test [1] was 0.926 (inactive); in test [1] (setting [9]), 1.36; in test [1] (measured here: PEO4 Z-AUC), 1.09. Further, the activity, negative = inhibition was 6.04% (inactive) in test [5] (at 12.8 µM (top of the series), parasite line A) and 8.09% (inactive) in test [5] (at 12.8 µM (top of the series), parasite line B). In test [6], the Potency is 3550 nM (active).
`C[C@]12C=CC(=O)C=C1CC[C@@H]1[C@@H]2C(=O)C[C@@]2(C)[C@H]1CC[C@]2(O)C(=O)CO`: the Potency result in test [3], in test [6], in test [7] and in test [8] was “inactive” in each case. Moreover, the z-score is 1.31 in test [2] (setting [10]), 1.23 in test [2] (setting [11]) and -3.21 in test [2] (setting [12]). Besides, the results for the activity, negative = inhibition in test [5] (setting [13]) and in test [5] (setting [14]) were 9.08% (inactive) and 14.6% (inactive), respectively.
